The panel holds about 83,000 compounds, 20% with a hit somewhere; the sample as a whole holds those more often.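 Values shown are percent growth following 48 h exposure of cells in 96-well plates to a single concentration of compound; below 10 was considered active.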 Activity calls are given as the source filed them.
How the values were obtained:
Assay in all cases: NCI-60 one-dose screen, 48 h (100 = growth as untreated, 0 = no growth, -100 = all killed)
Details in all cases: 10 µM unless noted
SK-MEL-2 melanoma = test system: SK-MEL-2 melanoma
EKVX NSCLC = test system: EKVX NSCLC
SN12C renal = test system: SN12C renal
UO-31 renal = test system: UO-31 renal
TK-10 renal = test system: TK-10 renal
ACHN renal = test system: ACHN renal
A498 renal = test system: A498 renal
CCRF-CEM leukemia = test system: CCRF-CEM leukemia
MOLT-4 leukemia = test system: MOLT-4 leukemia
SR leukemia = test system: SR leukemia
RPMI-8226 leukemia = test system: RPMI-8226 leukemia
OVCAR-8 ovarian = test system: OVCAR-8 ovarian
OVCAR-5 ovarian = test system: OVCAR-5 ovarian
OVCAR-4 ovarian = test system: OVCAR-4 ovarian
SK-OV-3 ovarian = test system: SK-OV-3 ovarian
IGROV1 ovarian = test system: IGROV1 ovarian
OVCAR-3 ovarian = test system: OVCAR-3 ovarian
HS 578T breast = test system: HS 578T breast
NCI/ADR-RES ovarian = test system: NCI/ADR-RES ovarian
CAKI-1 renal = test system: CAKI-1 renal

Measured: growth

OC(c1ccccc1)c1ccccn1 (configuration not stated)
inactive: SK-MEL-2 melanoma 104% | EKVX NSCLC 98.8% | SN12C renal 99.6% | UO-31 renal 93.1% | TK-10 renal 99.3% | ACHN renal 108% | A498 renal 98.5% | CCRF-CEM leukemia 88.7% | MOLT-4 leukemia 96.8% | SR leukemia 99.1% | RPMI-8226 leukemia 101% | OVCAR-8 ovarian 95.9% | OVCAR-5 ovarian 108% | OVCAR-4 ovarian 116% | SK-OV-3 ovarian 92% | IGROV1 ovarian 106% | OVCAR-3 ovarian 105% | HS 578T breast 91% | NCI/ADR-RES ovarian 110%

COc1ccc(-n2cc(-c3cc(OC)c(OC)c(OC)c3)n(C(C)=O)c2=O)cc1
inactive: SK-MEL-2 melanoma 93.2% | EKVX NSCLC 88% | SN12C renal 93.4% | UO-31 renal 77.2% | TK-10 renal 105% | ACHN renal 97.7% | CAKI-1 renal 53.7% | MOLT-4 leukemia 103% | RPMI-8226 leukemia 123% | OVCAR-8 ovarian 91.8% | OVCAR-5 ovarian 78.3% | OVCAR-4 ovarian 79.9% | SK-OV-3 ovarian 94.6% | IGROV1 ovarian 107% | OVCAR-3 ovarian 108% | HS 578T breast 92.3% | NCI/ADR-RES ovarian 100%

O=C(NCCN1CCOCC1)OCc1nc2nc(Cl)nc(N3CCOCC3)c2[nH]1
active: A498 renal -8.24% | CCRF-CEM leukemia 5.93% | SR leukemia -0.969% | RPMI-8226 leukemia 8.39% | OVCAR-8 ovarian 7.4% | OVCAR-3 ovarian -2.86% | NCI/ADR-RES ovarian 6.61%
inactive: SK-MEL-2 melanoma 18.9% | EKVX NSCLC 95.2% | SN12C renal 29.2% | UO-31 renal 39.6% | TK-10 renal 71% | ACHN renal 33.1% | MOLT-4 leukemia 19% | OVCAR-5 ovarian 93.3% | OVCAR-4 ovarian 45.7% | SK-OV-3 ovarian 30.7% | IGROV1 ovarian 17.6% | HS 578T breast 14.3%

COC(=O)C1NC(=S)N(c2ccc(Cl)cc2)C1/C=C/c1ccccc1 (configuration not stated)
inactive: SK-MEL-2 melanoma 102% | EKVX NSCLC 92.4% | SN12C renal 99.3% | UO-31 renal 86.8% | TK-10 renal 105% | ACHN renal 96.3% | CAKI-1 renal 91.3% | CCRF-CEM leukemia 100% | MOLT-4 leukemia 103% | RPMI-8226 leukemia 95.8% | OVCAR-8 ovarian 101% | OVCAR-5 ovarian 99.8% | IGROV1 ovarian 106% | OVCAR-3 ovarian 101% | HS 578T breast 107% | NCI/ADR-RES ovarian 90%

Nc1cc(N)c2cccnc2c1O
active: CCRF-CEM leukemia 2.91% | MOLT-4 leukemia 5.9%
inactive: SK-MEL-2 melanoma 98.2% | EKVX NSCLC 83.2% | SN12C renal 55.5% | UO-31 renal 56.5% | TK-10 renal 86% | ACHN renal 54.3% | CAKI-1 renal 35.3% | RPMI-8226 leukemia 88% | OVCAR-8 ovarian 68.6% | OVCAR-5 ovarian 96% | OVCAR-4 ovarian 91.2% | SK-OV-3 ovarian 101% | IGROV1 ovarian 66.7% | HS 578T breast 63.6% | NCI/ADR-RES ovarian 71.7%

O=C(O)CNC(=O)CN1C(=O)c2ccccc2C1=O
inactive: SK-MEL-2 melanoma 114% | EKVX NSCLC 103% | SN12C renal 99.1% | UO-31 renal 86.3% | TK-10 renal 104% | ACHN renal 103% | A498 renal 104% | CCRF-CEM leukemia 81.1% | MOLT-4 leukemia 91.8% | SR leukemia 102% | RPMI-8226 leukemia 101% | OVCAR-8 ovarian 94.4% | OVCAR-5 ovarian 101% | OVCAR-4 ovarian 115% | SK-OV-3 ovarian 90.7% | IGROV1 ovarian 107% | OVCAR-3 ovarian 116% | HS 578T breast 113% | NCI/ADR-RES ovarian 104%

CCOC(=O)C1=C(C)NC(C)=C(C(=O)OCC)C1c1cc(Br)c(O)c(OC)c1
active: SK-MEL-2 melanoma -7.22% | HS 578T breast 4.37% | NCI/ADR-RES ovarian -14.5%
inactive: EKVX NSCLC 42.5% | SN12C renal 48.5% | UO-31 renal 40.3% | TK-10 renal 34.1% | ACHN renal 61.3% | CAKI-1 renal 30.1% | CCRF-CEM leukemia 19.9% | MOLT-4 leukemia 44.8% | RPMI-8226 leukemia 29.9% | OVCAR-8 ovarian 25.2% | OVCAR-5 ovarian 66.7% | OVCAR-4 ovarian 47.4% | SK-OV-3 ovarian 16.9% | IGROV1 ovarian 49.9%

O=C(O)/C=C\C(=O)N1C/C(=C\c2ccccc2Cl)C(=O)/C(=C/c2ccccc2Cl)C1
active: SN12C renal -30.7% | UO-31 renal -64.9% | TK-10 renal 0.472% | CAKI-1 renal 0.997% | CCRF-CEM leukemia 3.66% | MOLT-4 leukemia 4.86% | RPMI-8226 leukemia 3.9% | OVCAR-8 ovarian 4.98% | OVCAR-5 ovarian 2.41% | IGROV1 ovarian 1.94% | OVCAR-3 ovarian -37.7% | NCI/ADR-RES ovarian 4.6%
inactive: SK-MEL-2 melanoma 37% | EKVX NSCLC 40.1% | ACHN renal 20.3% | HS 578T breast 47.1%

BrC(Br)(Br)c1cnc2ccccc2n1
active: UO-31 renal -51.1% | TK-10 renal -57.9% | ACHN renal -51.6% | CAKI-1 renal -29.7% | OVCAR-3 ovarian -27.5%
inactive: SK-MEL-2 melanoma 90.2% | EKVX NSCLC 70.4% | SN12C renal 71.6% | CCRF-CEM leukemia 23.2% | RPMI-8226 leukemia 41.8% | OVCAR-8 ovarian 45.4% | OVCAR-5 ovarian 60.3% | OVCAR-4 ovarian 44.1% | SK-OV-3 ovarian 69.4% | IGROV1 ovarian 51.9% | HS 578T breast 66.7% | NCI/ADR-RES ovarian 44.3%

CC1(C)NCCC[C@]2(C)[C@H]3CC=C4[C@@H]5C[C@@](C)(CO)CC[C@]5(C)CC[C@@]4(C)[C@]3(C)CC[C@@H]12
inactive: SK-MEL-2 melanoma 48.4% | EKVX NSCLC 86.5% | SN12C renal 62.1% | UO-31 renal 69.3% | TK-10 renal 63.3% | ACHN renal 54.3% | CAKI-1 renal 76.7% | MOLT-4 leukemia 33.8% | RPMI-8226 leukemia 20.1% | OVCAR-8 ovarian 83.4% | OVCAR-5 ovarian 83.3% | OVCAR-4 ovarian 60.8% | SK-OV-3 ovarian 93.1% | IGROV1 ovarian 56.7% | OVCAR-3 ovarian 72.4% | HS 578T breast 52.7% | NCI/ADR-RES ovarian 74.2%
active: SR leukemia -1.3%

NC(=S)N/N=C(/c1ccccc1)c1ccccc1N
inactive: SK-MEL-2 melanoma 103% | EKVX NSCLC 66.1% | SN12C renal 85% | UO-31 renal 62.8% | TK-10 renal 103% | ACHN renal 90.6% | CAKI-1 renal 80.9% | CCRF-CEM leukemia 60.2% | MOLT-4 leukemia 52.7% | RPMI-8226 leukemia 72.6% | OVCAR-8 ovarian 64.7% | OVCAR-4 ovarian 78.5% | SK-OV-3 ovarian 108% | IGROV1 ovarian 40.1% | OVCAR-3 ovarian 50.7% | HS 578T breast 97.2% | NCI/ADR-RES ovarian 74.2%

From PubChem BioAssay (NCI)
